# The full list was thinned out, with hits kept by preference.
# U2OS ROS induce = raises reactive oxygen species in U2OS cancer cells; hit rate 2% among 46,000; ROS induction (% of piperlongumine), % at 10 µM; U2OS ROS induction, H2DCF-DA fluorescence; in the data active means ROS induction above about 79%, passing the limit was not always enough;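 further: 0% = DMSO vehicle median and 100% = reference compound median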
# The depositor's hits bear a star.
SMILES,U2OS ROS induce
C[C@@H]1CN([C@@H](C)CO)C(=O)Cc2cc(NS(=O)(=O)c3ccccc3)ccc2O[C@@H]1CN(C)S(=O)(=O)c1ccc(F)cc1,13.9
Cn1ccc(-c2cccc(NC(=O)Nc3ccccc3)c2)n1,5.7
CC(C)(C)NC(=S)NCC1CC1,51.1
C[C@H]1CN([C@@H](C)CO)C(=O)Cc2cc(NC(=O)Nc3cccc4ccccc34)ccc2O[C@@H]1CN(C)Cc1ccccc1,44.9
O=c1c(-c2c(O)cc(O)c3c(=O)cc(-c4ccc(O)cc4)oc23)c(-c2ccc(O)cc2)oc2cc(O)cc(O)c12,0.0
COc1ccc(S(=O)(=O)N(C)C[C@@H]2Oc3ncc(C#Cc4cccc(F)c4)cc3C(=O)N([C@H](C)CO)C[C@@H]2C)cc1,-7.0
COC(=O)C1=CO[C@@H](O[C@@H]2O[C@H](CO)[C@@H](O)[C@H](O)[C@H]2O)[C@@H]2[C@@](C)(O)[C@@H](OC(=O)/C=C/c3ccc(OC)c(O)c3)C[C@]12O,-4.5
COc1ccc(-c2cc(=O)c3c(O)cc(O)cc3o2)cc1,38.8
C[C@@H]1CN([C@H](C)CO)C(=O)c2cc(NC(=O)c3ccncc3)ccc2O[C@@H]1CN(C)Cc1ccc(-c2ccccc2)cc1,112.9*
C[C@H](CO)N1C[C@H](C)[C@H](CN(C)Cc2ccc(-c3ccccc3)cc2)Oc2c(NC(=O)C3CC3)cccc2C1=O,18.1
C[C@H]1CN([C@@H](C)CO)C(=O)Cc2cc(NC(=O)Nc3ccc4c(c3)OCO4)ccc2O[C@@H]1CN(C)C(=O)Nc1cccc2ccccc12,3.9
NC(=O)c1ccc(N2CCN(C(c3ccccc3)c3ccccc3)CC2)nc1,2.3
C[C@H](CO)N1C[C@H](C)[C@H](CN(C)S(=O)(=O)c2cn(C)cn2)Oc2c(NC(=O)NC3CCCCC3)cccc2C1=O,-2.9
CCCCC/C=C/C(=O)CCc1ccc(O)c(OC)c1,10.1
O=C1C(=O)N(CCCN2CCOCC2)C(c2cccs2)C1C(=O)c1ccccc1 (stereo unspecified),-9.3
CCCCN(C)S(=O)(=O)c1ccc(C)c(-c2nnc3c4ccccc4c(C)nn23)c1,48.9
NC(=O)CSc1ncnc2c1nnn2Cc1ccc(F)cc1,134.9*
Cc1ccc(S(=O)(=O)Nc2ccc3c(c2)CC(=O)N([C@H](C)CO)C[C@H](C)[C@H](CN(C)S(=O)(=O)c2cccs2)O3)cc1,96.0*
C[C@H](CO)N1C[C@H](C)[C@H](CN(C)Cc2ccccc2)Oc2ccc(NC(=O)NC3CCCCC3)cc2C1=O,1.4
C[C@@H]1CN([C@@H](C)CO)C(=O)Cc2cc(NS(=O)(=O)c3cn(C)cn3)ccc2O[C@@H]1CN(C)Cc1ccc(Oc2ccccc2)cc1,21.1
CS/C(NC1CCCCC1)=C(/C#N)S(=O)(=O)c1ccc(Cl)cc1,44.7
CCOC(=O)N(C)C[C@H]1OCc2cn(nn2)CCCC(=O)N([C@H](C)CO)C[C@H]1C,5.3
CC(C)CNc1ncnc2c1c(-c1ccccc1)cn2-c1ccccc1,49.9
C[C@H](CO)N1C[C@H](C)[C@@H](CN(C)Cc2ccc(-c3ccccc3)cc2)Oc2c(NC(=O)C3CC3)cccc2C1=O,173.3*
CS/C(Nc1cccc(Cl)c1Cl)=C(/C#N)C(=O)c1cccs1,-11.9
SMILES,U2OS ROS induce
Cc1ccc(S(=O)(=O)Nc2cccc3c2O[C@H](CN(C)C(=O)Nc2ccc(C(F)(F)F)cc2)[C@H](C)CN([C@H](C)CO)C3=O)cc1,33.6
CCOC(=O)c1cnc2ccccc2c1NCCc1ccccc1,112.5*
Cc1ccc(S(=O)(=O)N(C)C[C@H]2Oc3c(NC(=O)c4ccncc4)cccc3C(=O)N([C@H](C)CO)C[C@H]2C)cc1,-1.0
C[C@H]1CN([C@@H](C)CO)C(=O)Cc2cc(N(C)C)ccc2O[C@H]1CN(C)Cc1ccc(Oc2ccccc2)cc1,17.5
CC(C)(C)c1ccc(-c2ncon2)cc1Cn1nnc(-c2cccc(C(F)(F)F)c2)n1,-17.9
COC(=O)C1c2c(oc3cc(CO)cc(O)c3c2=O)C=CC1O (stereo unspecified),137.0*
COc1ccc(C#Cc2cnc3c(c2)C(=O)N([C@H](C)CO)C[C@H](C)[C@H](CN(C)C(=O)NC(C)C)O3)cc1OC,4.7
C[C@@H]1CN([C@H](C)CO)C(=O)Cc2cc(NS(=O)(=O)c3cn(C)cn3)ccc2O[C@@H]1CN(C)C(=O)Nc1ccc(C(F)(F)F)cc1,-9.2
C[C@@H]1CN([C@@H](C)CO)C(=O)Cc2cc(NC(=O)C3CCCCC3)ccc2O[C@@H]1CN(C)S(C)(=O)=O,-7.0
CC(=O)Oc1ccc2cc(-c3nc4c(s3)CCc3ccccc3-4)c(=O)oc2c1,128.5*
C[C@H]1CN([C@@H](C)CO)C(=O)c2cc(NC(=O)C3CCCCC3)ccc2O[C@@H]1CN(C)Cc1ccc(Oc2ccccc2)cc1,88.9*
C[C@H]1CN([C@@H](C)CO)C(=O)c2cc(NS(=O)(=O)c3ccc(F)cc3)ccc2O[C@H]1CN(C)Cc1ccccc1,-5.7
CC(C)(Oc1ccc(Cl)cc1)C(=O)Nc1ccccc1-c1nc2ccccc2s1,0.3
C[C@H](CO)N1C[C@H](C)[C@H](CN(C)Cc2ccc(C(=O)Nc3ccccc3N)cc2)Oc2c(NS(C)(=O)=O)cccc2C1=O,30.6
N#CC1=C(N)Nc2c(c(=O)oc3ccccc23)C1c1ccc(Br)cc1 (stereo unspecified),81.0*
C[C@H]1CN([C@@H](C)CO)C(=O)c2cccc(NC(=O)c3ccc(-c4nccs4)cc3)c2O[C@@H]1CN(C)Cc1ccc(C(=O)O)cc1,-10.5
COC(=O)C1=C(C)NC2=C(C(=O)CCC2)C1c1ccccc1 (stereo unspecified),0.0
CCOC(=O)c1cnc2c(ccc3ccccc32)c1NCCOC(=O)c1cccnc1,247.9*
C[C@H]1CN([C@@H](C)CO)C(=O)c2cccc(NS(=O)(=O)c3ccc(Cl)cc3)c2O[C@H]1CN(C)Cc1ccc(C(=O)O)cc1,-15.5
C[C@H]1CN([C@@H](C)CO)C(=O)Cc2cc(NS(C)(=O)=O)ccc2O[C@H]1CN(C)C,-10.7
C[C@@H]1CN([C@@H](C)CO)C(=O)Cc2cc(NC(=O)Nc3ccccc3)ccc2O[C@@H]1CN(C)CC1CC1,3.1
C[C@@H]1CN([C@H](C)CO)C(=O)Cc2cc(NS(=O)(=O)c3cn(C)cn3)ccc2O[C@@H]1CN(C)S(=O)(=O)c1ccccc1,14.8
